Data published in PubChem BioAssay (NCI).
The panel holds about 83,000 compounds, 20% with a hit somewhere; the sample as a whole holds those more often.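 Negative percent growth values reflect cell death: -40 means 40% of the cells present at the start died, and -100 means all died.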 Unmarked numbers belong to inactive results. Calls of active or inactive are those of the source.

The molecules below were run on SK-OV-3 ovarian (assay: NCI-60 one-dose screen, 48 h (100 = growth as untreated, 0 = no growth, -100 = all killed)). Conditions: 10 µM.
Experimental: Growth inhibition of the SK-OV-3 human tumor cell line is measured as a screen for anti-cancer activity. Cells are grown in 96 well plates and exposed to the test compound for 48 hours. Compounds are tested at a single concentration, which is 10^-5 M for most compounds. The reported endpoint is percent growth (GI% or GIPRCNT), where numbers from 0 - 100% represent growth inhibition, and numbers from -100% - 0 represent cell death. For example, a value of 40 represents 60% growth inhibition. A value of 0 means no net growth occurred over the course of the experiment. A value of -40 indicates 40% of cells at the beginning of the experiment died by the end of the experiment. A value of -100 means all cells are dead at the end of the experiment.
NCI-60 Human Tumor Cell Lines Screen was performed using the standard one-dose NCI protocol, which is described in more detail at https://dtp.cancer.gov/discovery_development/nci-60/default.htm.
Compounds with GIPRCNT values below 10 were considered active. Activity score was based on GIPRCNT using the following formula: […]
Score is 0 for GIPRCNT values of 100 or above, 50 for GIPRCNT values of 0, and 100 for GIPRCNT values of -100.

**Q.** For `FC(F)(F)c1ccc2c(c1)n1cnnc1c1nncn21`, which growth is on record?
**A.** Its growth is 109%.

**Q.** How did the growth turn out when `Cc1ccc(S(=O)(=O)N2CCc3ccc(O)c4c3C2Cc2ccc3c(c2-4)OCO3)cc1` (stereo not given) was run?
**A.** The growth was 7.28% (active).

**Q.** How did the growth turn out when `O=C1N/C(=C\c2ccccc2)c2ncccc21` was run?
**A.** The growth was 89.9%.

**Q.** For `Cc1nc2cc(Nc3nc(Cl)nc(Nc4ccc(F)cc4)n3)ccc2n1Cc1ccccc1`, which growth is on record?
**A.** The growth was 95.9%.

**Q.** For `O=c1onc(-c2ccccc2)c2ccccc12`, which growth is on record?
**A.** The growth was 112%.

**Q.** For `CCOC(=O)c1c(-c2cc(OC)c(OC)c(OC)c2)csc1N`, which growth is on record?
**A.** The growth was 90.9%.

**Q.** `Cc1cc(=O)c2c(C)ccc(C)c2[nH]1` was tested. Which growth did it give?
**A.** Its growth is 107%.

**Q.** For `O=C(N/N=C/c1ccc(F)cc1)c1[nH]c2ccc(I)cc2c1-c1ccccc1`, which growth is on record?
**A.** Its growth is -1.53% (active).

**Q.** Which growth does the source give for `ONc1nc(NO)c2[nH]cnc2n1` here?
**A.** The growth was 97.1%.

**Q.** `CN1CCc2cccc3c2C1Cc1ccc(O)c(O)c1-3` (stereo not given) was tested. Which growth did it give?
**A.** Its growth is 102%.

**Q.** Which growth does the source give for `COc1ccc(Nc2[nH]n(C3=Nc4ccccc4Sc4ccccc43)c(=O)c2C#N)cc1` here?
**A.** Its growth is 53.5%.

**Q.** For `O=C1C(OCCOc2ccccc2)=C(OCCOc2ccccc2)C(=O)c2ccccc21`, which growth is on record?
**A.** The growth was 57.9%.

**Q.** For `O=C(Nc1ccc(F)cc1)c1ccc(C(=O)Nc2ccc(F)cc2)cc1`, which growth is on record?
**A.** Its growth is 103%.

**Q.** `CCOC(=O)c1c(Cl)c2c(n1Cc1ccc(OC)cc1)-c1oncc1CCC2` was tested. Which growth did it give?
**A.** The growth was 105%.

**Q.** `Oc1cccc(Nc2nc(-c3ccccn3)cs2)c1` was tested. Which growth did it give?
**A.** The growth was 95.2%.

**Q.** With `O=C(Nc1nc2ccccc2[nH]1)C(=O)Nc1nc2ccccc2[nH]1` as the molecule, how does the growth read?
**A.** The growth was 108%.

**Q.** Which growth does the source give for `Cc1cc(=O)oc2c1ccc1oc(C(=O)c3ccccc3)c(C)c12` here?
**A.** Its growth is 109%.

**Q.** `CCN1CCN(C(=S)SCC(=O)Nc2nc3ccc(OC)cc3s2)CC1` was tested. Which growth did it give?
**A.** Its growth is 112%.

**Q.** `COc1ccc(-c2nc3sccn3c2/C=C/C(=O)c2cc(OC)c(OC)c(OC)c2)cc1OC` was tested. Which growth did it give?
**A.** The growth was 26.3%.

**Q.** With `COc1cc(/C=C/c2cc(/C=C/c3ccc(O)c(OC)c3)n(-c3ccccc3)n2)ccc1O` as the molecule, how does the growth read?
**A.** The growth was -53.1% (active).

**Q.** With `Cc1ccc2c(c1)c(Sc1ccc(C(=O)NO)cc1)c1n2CN(C)CC1` as the molecule, how does the growth read?
**A.** The growth was 21.1%.

**Q.** How did the growth turn out when `Clc1ccc(C2=Nc3cccc4cccc(c34)N2)cc1Cl` was run?
**A.** The growth was 98.1%.

**Q.** Which growth does the source give for `Cc1cc(=O)[nH]n1-c1cc(Cl)ccc1N` here?
**A.** Its growth is 98.6%.

**Q.** With `COc1cc2nc(N3CCC[C@H](NC4=CC(=O)c5ccccc5C4=O)C3)nc(N)c2cc1OC` as the molecule, how does the growth read?
**A.** Its growth is 116%.

**Q.** For `CN1CCn2c(c(Sc3ccc(C(=O)NO)cc3)c3ccccc32)C1=O`, which growth is on record?
**A.** The growth was 57.4%.

**Q.** How did the growth turn out when `CCCCC(CCCC)(S(=O)(=O)CC)S(=O)(=O)CC` was run?
**A.** Its growth is 105%.

**Q.** How did the growth turn out when `COc1cccc(C2C3=C(COC3=O)N(CCO)c3cc4c(cc32)OCO4)c1` (stereo not given) was run?
**A.** The growth was 20.8%.

**Q.** For `COc1nc2c(cc1S(=O)(=O)c1ccccc1)CCc1c-2cnn1-c1ccccc1Cl`, which growth is on record?
**A.** Its growth is 85.7%.

**Q.** With `COc1ccc(-n2ncc3c4nc(OC)c(S(=O)(=O)c5ccccc5)cc4ccc32)cc1` as the molecule, how does the growth read?
**A.** The growth was 55.8%.

**Q.** How did the growth turn out when `COc1cc(C(=O)N(C(C)C)C2CCCCC2)cc(OC)c1OC` was run?
**A.** Its growth is 91.3%.

**Q.** How did the growth turn out when `COc1cc(-c2ccc3cc(OC)c(OC)c(OC)c3c2)cc(OC)c1OC` was run?
**A.** The growth was 76.7%.

**Q.** How did the growth turn out when `O=C1CC(c2ccsc2)c2snc(-c3ccc(Cl)cc3)c2N1` (stereo not given) was run?
**A.** The growth was -3.45% (active).

**Q.** How did the growth turn out when `CCOc1ccc(-c2cnnn2-c2nonc2-n2cccc2)cc1` was run?
**A.** The growth was -1.75% (active).

**Q.** Which growth does the source give for `N#Cc1ccc(C(F)(F)F)nc1N1CCC(C(=O)Nc2ccc(Cl)cc2)CC1` here?
**A.** The growth was 82.5%.

**Q.** Which growth does the source give for `NC(=O)c1nc2c([nH]c1=O)CCCC2` here?
**A.** The growth was 94.7%.

**Q.** With `CCN1C(=O)C2(Nc3ccccc3S2)c2cc(C)ccc21` (stereo not given) as the molecule, how does the growth read?
**A.** Its growth is 100%.

**Q.** How did the growth turn out when `O=S(=O)(OCCO)c1ccccc1` was run?
**A.** The growth was 109%.

**Q.** Which growth does the source give for `COc1cccc(C2C3=C(COC3=O)N(CCO)c3cc4c(cc32)CCC4)c1` (stereo not given) here?
**A.** The growth was 20.9%.

**Q.** For `COC(=O)/C=C1/CCC2C3CCC4=CC(=O)C(Br)CC4(C)C3C(=O)CC12C` (stereo not given), which growth is on record?
**A.** Its growth is 103%.

**Q.** Which growth does the source give for `COc1ccc(-c2c(-c3cc4c(c(OC)c3OC)OCO4)noc2N)cc1` here?
**A.** The growth was 16.2%.
